Sfp inh = inhibitors of Bacillus subtilis Sfp phosphopantetheinyl transferase; Q9F4F7; Biochemical Sfp PPTase activity, qHTS; Potency, µM, for the others: largest response in the series, negative = inhibition, usual class: inhibitors; hit rate 3.5% among 310,000; AID 1490;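 also: the enzyme is Sfp with the accession as filed and its product quenches rhodamine fluorescence; 0% = enzyme reaction without inhibitor and -100% = no enzyme wells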
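Fluorescence-quenching assay: 15 nM Sfp-PPTase preincubated 15 min at room temperature with compound, then 5 uM rhodamine-CoA and 12.5 uM BHQ-2-labelled YbbR peptide added. Fluorescence (ex 525/em 598 nm) read at start and after 30 min; difference gives rate.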
BAZ2B inh = BAZ2B (human) inhibition | Q9UIF8 | AlphaScreen BAZ2B-H3K14Ac peptide displacement | Potency, µM (highest dose often 114 µM), without a hit: at the top dose activity change, negative = inhibition, actives largely listed as inhibitors | hit rate 4.4% among 360,000 | AID 504333; also: % is scaled to controls: 0 for no effect and ±100 for the full control effect; nearly all actives have a fitted effect of over 60% in size
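BAZ2B (50 nM) with biotin-H3(5-23)K14Ac peptide (50 nM) in PBS pH 7.4, 0.01% Tween-20, preformed 30 min, then compound 30 min at room temperature; top concentration 110uM. AlphaScreen streptavidin donor/nickel chelate acceptor beads (10 ug/mL final), 20 min dark, signal read.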
HP1b binding inh = inhibitors of HP1-beta chromodomain binding to methylated histone tails | P83916 | AlphaScreen HP1-beta / biotin-H3K9me3 peptide binding | Potency, µM (titrated, usually from 114 µM), for the others: top-dose activity change, negative = inhibition, actives largely listed as inhibitors | hit rate 0.56% among 390,000; also: nearly all actives have a fitted effect of over 70% in size
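AlphaScreen: HP1-beta (50 nM) preformed 30 min with biotin-H3(1-18)K9me3 peptide (50 nM) in PBS pH 7.4, 0.01% Tween-20. Compound added for 30 min at RT, then streptavidin donor/nickel chelate acceptor beads (10 ug/mL) for 30 min.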
G9a inh = G9a (human) methyltransferase inhibition; Q96KQ7; G9a H3K9 monomethylation, AlphaScreen, 2 h; Potency, µM (doses to about 102 µM), for the others: at the highest dose activity, negative = inhibition, hits mostly inhibitors; hit rate 8.8% among 350,000; AID 504332; also: % is scaled to controls: 0 for no effect and ±100 for the full control effect; nearly all actives have a fitted effect of over 75% in size
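Compounds were preincubated with 20 nM G9a for 15 min, after which biotinylated H3K9 peptide (500 nM) and SAM (20 uM) started a 2 h room-temperature reaction. Monomethylated product was quantified by antibody-based AlphaScreen chemiluminescence.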
PLK1 PBD block = blocks phosphopeptide binding to human PLK1 polo-box domain; P53350; Plk1 PBD binding of FITC phosphopeptide, fluorescence polarization; Potency, µM, inactives show max response, negative = inhibition, usual class: inhibitors; hit rate 2.8% among 360,000; also: series mostly up to about 57 µM; % is scaled to controls: 0 for no effect and ±100 for the full control effect; nearly all actives have a fitted effect of over 65% in size
Target sequence (P53350 whole entry, looked up, the tested form may be a part): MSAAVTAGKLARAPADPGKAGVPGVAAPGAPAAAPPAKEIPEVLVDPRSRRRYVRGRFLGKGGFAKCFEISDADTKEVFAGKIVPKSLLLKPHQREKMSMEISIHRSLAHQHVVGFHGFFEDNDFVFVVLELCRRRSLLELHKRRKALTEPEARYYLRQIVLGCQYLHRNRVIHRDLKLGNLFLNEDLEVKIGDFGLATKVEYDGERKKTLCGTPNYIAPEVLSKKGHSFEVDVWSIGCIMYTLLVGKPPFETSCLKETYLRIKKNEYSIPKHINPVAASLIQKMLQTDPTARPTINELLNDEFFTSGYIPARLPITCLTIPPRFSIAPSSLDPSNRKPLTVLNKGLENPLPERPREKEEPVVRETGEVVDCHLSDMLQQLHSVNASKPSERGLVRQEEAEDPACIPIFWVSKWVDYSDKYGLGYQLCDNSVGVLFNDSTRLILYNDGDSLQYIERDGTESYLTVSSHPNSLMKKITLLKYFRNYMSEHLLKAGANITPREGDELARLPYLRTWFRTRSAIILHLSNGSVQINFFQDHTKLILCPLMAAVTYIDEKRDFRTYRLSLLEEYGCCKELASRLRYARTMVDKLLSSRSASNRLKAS
JMJD2A Tudor = inhibitors of human JMJD2A Tudor domain; O75164; AlphaScreen JMJD2A-Tudor / H3K4me3 peptide binding; Potency, µM (titrated, usually from 114 µM), for the others: at the highest dose activity change, negative = inhibition, most hits filed as inhibitors; hit rate 4.4% among 390,000; also: % is scaled to controls: 0 for no effect and ±100 for the full control effect; nearly all actives have a fitted effect of over 50% in size
Numbers without * were called inactive; u = inconclusive; x = no result given; [ ] = remark or other dose. A selection: hits, their analogues and other compounds. The true share with any hit is near 12%. Calls follow the shape of the dose curve; as a rule, active = well fitted curve in the direction sought with a large enough effect; inconclusive = small, poorly fitted or top-dose-only effect, or another doubt; inactive = no such curve, though single readings can be large; an effect the other way counts as inactive or inconclusive. Potency is read from the fitted curve at half-maximal effect.

SMILES	Sfp inh	BAZ2B inh	HP1b binding inh	G9a inh	PLK1 PBD block	JMJD2A Tudor
Cc1ccccc1OCC(=O)NNC(=O)c1cc(S(=O)(=O)N2CCOCC2)ccc1N1CCCC1	x	12%	26%	5%	-2%	-10%
CCOc1cccc(C(=O)Nc2nnc(-c3ccco3)s2)c1	-10%	u	53%	56µM*	-22%	-16%
CCc1ccc(/C=C2\SC(=S)N(CCCC(=O)N3CCCC3)C2=O)cc1	x	x	x	x	-3%	x
COc1cc(/C=N/Nc2ccc(Cl)c(C(=O)O)c2)ccc1OC(=O)c1ccccc1F	-22%	u	-11%	40µM*	u	u
O=C(c1cc2ccc3cccnc3c2[nH]1)N1CCCCC1	x	0%[57.1 µM]	-13%	-19%[59 µM]	x	-27%
Cc1ccc(C(=O)N2c3ccccc3N=C(c3ccccc3)C2C(=O)NC(C)C)cc1 (stereo not given)	x	x	x	x	-17%	x
CC(=O)Nc1ccc(NC(=O)C2(C)CC2(Cl)Cl)cc1 (stereo not given)	-8%	-7%	-14%	10%	21µM*	u
CCOC(=O)CNNC(=O)Nc1ccc(Cl)c(Cl)c1	1%	0%	33%	26%	-5%	-7%
CCC(=O)N1CCC(C)(C(=O)NCc2cccc(OC)c2)C1 (stereo not given)	x	x	x	x	-5%	x
O=C(NC(=S)Nc1cccc2c(O)cccc12)c1ccco1	50µM*	u	u	x	24µM*	u
O=C(NCc1ccc(Cl)cc1)c1cc(-c2cccs2)on1	25µM*	-30%	22%	u	-1%	-15%
O=C(NC(=S)Nc1ccccc1N1CCOCC1)c1ccco1	3%	-9%	35%	50µM*	-2%	-17%
COc1ccc(CCNC(=O)CSc2cn(CCNC(=O)c3cccc(C(F)(F)F)c3)c3ccccc23)cc1OC	x	-29%	33%	0%[59 µM]	x	-18%
CCOc1cc(N2CCOCC2)c(OCC)cc1NC(=O)C(C)C	-3%	-10%	2%	58%[59 µM]	-12%	-7%
CCOC(=O)C(C(=O)OCC)C(C(=O)OCC)N1CCOCC1 (stereo not given)	22µM*	2%	u	1.6µM*	24µM*	u
Cc1cc(N=Cc2c(O)n(-c3ccc4c(c3)OCO4)c(=O)c3ccccc23)ccn1	u	-2%	19%	2%[59 µM]	18%	-24%
COc1ccccc1NC(=O)CCn1nc(-c2ccccc2)c2ccccc2c1=O	x	0%	31%	-40%[59 µM]	x	-12%
COc1ccccc1/C=C/c1ccc2cccc(O)c2n1	0%	-9%	2%	8%	-6%	-32%
CCn1c(C)c(C)c2cc(C(=O)NCc3ccc(F)cc3)ccc21	x	u	-2%	-36%[59 µM]	x	u
Cc1cc(=O)[nH]c(NN=C(CC(C)C)CC(C)C)n1	56µM*	11%	-1%	u	-7%	u
CC(C)(C)n1cn[nH]c1=S	-19%	-20%	8%	25µM*	-15%	-31%
O=c1c(C(c2ccc(Cl)cc2)c2c(O)nc3n(c2=O)CCS3)c(O)nc2n1CCS2	-3%	-16%	30%	-23%[12.7 µM]	27µM*	-11%
COc1ccc(NC(=S)N(CCc2c(C)[nH]c3ccc(C)cc23)Cc2ccco2)cc1	19%	u	-10%	79µM*	0%	u
COc1ccc(-n2nc3c(c2NC(=O)C2CC2)CS(=O)C3)cc1 (stereo not given)	9%	2%	30%	-1%	-15%	-5%
CCCCN(C)CCNC(=O)c1ccc2c(c1)NC(=O)CN2	x	0%	2%	3%[59 µM]	x	1%
SMILES	Sfp inh	BAZ2B inh	HP1b binding inh	G9a inh	PLK1 PBD block	JMJD2A Tudor
COc1ccc(Cn2nnc3c(=O)[nH]c(C4CCN(C(=O)c5ccc(C)cc5)CC4)nc32)cc1OC	x	-3%	15%	12%[59 µM]	x	-15%
COc1ccc2[nH]cc(CCNc3cc(-c4ccccc4Cl)ncn3)c2c1	u	x	x	3%[0.501 µM]	x	x
Cc1ccc(-n2c(=O)cc(N3CCN(C(=O)c4ccco4)CC3)[nH]c2=O)cc1	-22%	8%	12%	45µM*	-13%	-16%
COc1ccc(NC(=O)c2ccc(-c3nc(CSc4ccccc4)c(C)o3)cc2)c(OC)c1	x	-20%	41%	u	x	-17%
CCOC(=O)c1cnc2ccc(OCC)cc2c1NCc1ccccc1OC	56µM*	49%	156%	27%[59 µM]	9%	46%
O=C(/C(=N/N=C/c1ccc(O)c(O)c1O)c1ccccc1)c1ccccc1	-96%	32µM*	u	1.1µM*	7.5µM*	35µM*
COc1ccc(Nc2c(-c3ccc(C)o3)nc3cc(C)ccn23)cc1	x	u	-14%	16µM*	x	u
COc1cc(NS(=O)(=O)c2ccc(C)cc2C)cc(OC)c1OC	-3%	u	29%	79µM*	-1%	-6%
COc1ccccc1CNc1ccc2c(c1)CCC2	2%	-10%	10%	-10%[0.501 µM]	0%	u
O=C(NCC1CC1)Nc1cccs1	45µM*	-18%	31%	u	-6%	-12%
COc1c(O)c(O)c2oc(-c3ccccc3)cc(=O)c2c1OC	3.2µM*	u	-15%	-7%[12.7 µM]	0%	u
CON(C)S(=O)(=O)c1cccc(C(=O)Nc2ccc(S(=O)(=O)NC3=NCCCCC3)cc2)c1	x	8%	11%	50µM*	-8%	-4%
CCCCCC(=C/c1ccccc1)/C=N/Nc1ccc(S(=O)(=O)N2CCOCC2)cc1[N+](=O)[O-]	x	x	u	x	-12%	u
O=C(/C=C/c1ccco1)N1CCN(S(=O)(=O)c2ccccc2)CC1	x	x	50µM*	x	-26%	56µM*
O=C(CCCC(=O)NCc1ccccc1)NCc1ccccc1	2%	3%	26%	11%[59 µM]	-2%	-1%
COc1cccc2c1O/C(=N\O)C(C(=O)Nc1ccc(C)cc1)C2 (stereo not given)	5%	-4%	51%	2%	6%	4%
O=C(NC(=S)NNS(=O)(=O)c1ccc(Cl)cc1)c1cccnc1	17%	2%	22%	50µM*	-19%	-14%
CCN1/C(=C\C=C(C(C)=O)C(C)=O)Sc2ccccc21	-2%	u	-5%	50µM*	107%	-30%
CC(=O)OCC1=C(C(=O)O)N2C(=O)C(NC(=O)CCn3nc(C)c(Cl)c3C)C2SC1 (stereo not given)	u	4%	38%	u	-8%	-17%
COc1ccc(C2CC(=O)c3cc(-c4nc(-c5ccc(Cl)cc5)cs4)c(=O)[nH]c3C2)cc1OC (stereo not given)	x	u	36%	-38%[59 µM]	x	3%
CCN(CCCNC(=O)c1ccc(Sc2ccc(F)cc2)c(NC(C)=O)c1)c1ccccc1	x	u	-3%	u	x	56µM*
CC(=O)C1=C(C)NC(=O)NC1c1ccc(OC2CCCC2)cc1 (stereo not given)	-9%	7%	23%	5%[12.7 µM]	6%	-8%

Compound activity as filed in PubChem.
